According to PubChem BioAssay AID1851 (National Center for Advancing Translational Sciences (NCATS), 2009):
The whole screen tested about 16,000 compounds, of which about 5,700 (36%) were called active. About 24% were inconclusive and are not listed. Calls come from the whole dose curve; as a rule, active = well fitted curve in the direction sought with a large enough effect; inconclusive = small, poorly fitted or top-dose-only effect, or effect the other way; inactive = no such curve, though single readings can be large or run the other way. The list shows a part of the results.

biological target: Cytochrome P450 1A2 (Homo sapiens) (UniProt P05177); test: Cytochrome panel assay with activity outcomes; conditions: recombinant CYP, pro-luciferin dealkylation, luminescence, p450-cyp1a2; series mostly up to 57.1 µM
% is set by controls: 0 for no effect and ±100 for the full control effect.

Cytochrome P450 1A2 (Homo sapiens), sequence (P05177 whole entry, looked up): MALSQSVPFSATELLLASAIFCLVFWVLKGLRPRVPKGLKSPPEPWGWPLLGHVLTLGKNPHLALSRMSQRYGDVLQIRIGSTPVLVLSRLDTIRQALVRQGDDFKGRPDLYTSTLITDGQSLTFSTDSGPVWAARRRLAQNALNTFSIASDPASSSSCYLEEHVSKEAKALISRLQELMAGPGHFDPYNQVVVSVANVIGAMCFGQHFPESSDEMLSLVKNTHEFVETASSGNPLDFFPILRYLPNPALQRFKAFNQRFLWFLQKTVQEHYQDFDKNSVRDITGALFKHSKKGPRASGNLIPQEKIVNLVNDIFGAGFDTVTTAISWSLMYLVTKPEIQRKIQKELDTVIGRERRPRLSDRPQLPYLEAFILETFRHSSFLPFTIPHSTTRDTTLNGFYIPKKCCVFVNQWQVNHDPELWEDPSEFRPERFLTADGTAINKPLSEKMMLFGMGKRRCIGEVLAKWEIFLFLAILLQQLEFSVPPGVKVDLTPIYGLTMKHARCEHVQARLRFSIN

| Compound | AC50 | activity, negative = inhibition |
| --- | --- | --- |
| C=CC(C)(C)c1[nH]c2ccccc2c1C1=C(O)C(=O)C(c2c[nH]c3c(CC=C(C)C)cccc23)=C(O)C1=O | 25.1 µM (active) | – |
| CCCNC(=O)OC[C@@H]1O[C@H](CCO/N=C(\C)CCN2CCCc3nc(C)c(C)cc32)C=C[C@@H]1Oc1ccc(OC)cc1 | – | 0.587% [at 11.4 µM] (inactive) |
| Cc1ccccc1-n1nc2c(c1NC(=O)c1c(-c3ccccc3Cl)noc1C)CSC2 | inactive | – |
| Cc1cc(=O)[nH]c2c1c(C)nn2C1CCOC(C)(C)C1 (stereo not drawn) | inactive | – |
| CCOc1cc(/C=N/O)cc(Cl)c1OC | 1.41 µM (active) | – |
| C#CCn1c(S(=O)(=O)Cc2ccc(OC)cc2)nc(-c2ccccc2)c1-c1ccccc1 | inactive | – |
| N#C/C(=C\c1cccs1)C(=O)NCC1CCCO1 (stereo not drawn) | 12.6 µM (active) | – |
| O=C(NCc1ccc2c(c1)OCO2)C1CC(c2cccc(Br)c2)=NO1 (stereo not drawn) | 2 µM (active) | – |
| COC(=O)[C@]1(C)CCC(c2ccc(C)cc2)=C(CC(=O)O)C1 | – | -8.38% [at 2.29 µM] (inactive) |
| CCC1CCCCN1Cc1cc(OC)c(O)c([N+](=O)[O-])c1 (stereo not drawn) | inactive | – |
| COc1ccc(OC)c2[nH]c(=O)c(CCNS(=O)(=O)c3ccccc3)cc12 | 12.6 µM (active) | – |
| NC1(C(=O)O)C[C@H](C(=O)O)[C@H](C(=O)O)C1 (stereo partly drawn) | inactive | – |
| CN[C@H]1[C@@H](O[C@@H]2[C@H](O[C@@H]3[C@@H](O)[C@@H](O)[C@@H](N=C(N)N)[C@@H](O)[C@@H]3N=C(N)N)O[C@H](C)[C@@]2(O)C=O)O[C@@H](CO)[C@@H](O)[C@H]1O | inactive | – |
| COc1ccccc1-c1nc(NC2CC2)c2ccccc2n1 | 0.316 µM (active) | – |
| COc1ccc(/C=N/NC(=O)CCCOc2ccc(Cl)cc2Cl)cc1[N+](=O)[O-] | 1.26 µM (active) | – |
| COc1ccc(-c2nc3cnc(N4CCNCC4)nc3n(Cc3ccc(F)cc3)c2=O)cc1 | inactive | – |
| CCCCNC(=O)C1CCN(Cc2ccccn2)CC1 | inactive | – |
| c1ccc2c(-n3ccnc3)nc(-c3ccoc3)nc2c1 | 0.501 µM (active) | – |
| O=C(NC(=S)Nc1ccc2c(c1)OCO2)c1ccccc1 | 2.82 µM (active) | – |
| COCCCn1nnnc1SCC(=O)N1CCCC1 | inactive | – |
| FC(F)(F)c1cnc(N2CCC(=NOCc3ccc(Cl)cc3)CC2)c(Cl)c1 | inactive | – |
| O=C(c1ccco1)N1CCN(C(=O)c2nn3cccnc3c2Cl)CC1 | inactive | – |
| O=C(Cc1ccccc1)Nc1nc(=O)c2ccccc2s1 | 2.24 µM (active) | – |
| COCc1c(C(=O)OCC(=O)N2c3ccccc3NC(=O)C2(C)C)oc2ccccc12 | 0.562 µM (active) | – |
| COc1ccc(Nc2ncnc3sc(-c4ccccc4)cc23)cc1 | 0.891 µM (active) | – |

| Compound | AC50 | activity, negative = inhibition |
| --- | --- | --- |
| CCOC(=O)c1cccc2c1-c1ccccc1/C2=N/O | 1.58 µM (active) | – |
| Cc1cccc(N2CCN(c3ccc(NC(=O)/C=C(/C(=O)O)c4ccccc4)cc3)CC2)c1 | inactive | – |
| Cc1ccc(C(=O)NC(=S)Nc2ccc3c(c2)OCCO3)c(C)c1 | 7.08 µM (active) | – |
| CC(=O)N1CCC2(CCCN(Cc3ccccc3)C2)CC1 | inactive | – |
| COCC(=O)N1CCC2(CCN(Cc3ccncc3)CC2)CC1 | 10 µM (active) | – |
| Cc1ccc(CSc2nnc([C@@H]3CCCN3)o2)cc1 | 15.8 µM (active) | – |
| CCOC(=O)C(C(=O)NCc1ccc(C)cc1)c1ncc(C(F)(F)F)cc1Cl (stereo not drawn) | 10 µM (active) | – |
| Cc1ccc(/C=N/NC(=O)CSc2nc3ccccc3n2C)s1 | 2.51 µM (active) | – |
| O=C1c2cccc3c(Nc4ccccc4Cl)c([N+](=O)[O-])cc(c23)C(=O)N1CCO | 1.78 µM (active) | – |
| Cc1cccc(NC(=O)c2cc(N3C(=O)CCC3=O)ccc2Cl)n1 | inactive | – |
| Cc1sc2ncn(CC(=O)NCCCC(=O)N3CCN(c4ncccn4)CC3)c(=O)c2c1C | inactive | – |
| O=C(CCC(=O)c1cccs1)OCC(=O)N1CCN(C(=O)c2ccco2)CC1 | inactive | – |
| Cc1ccc2c(C)nc(Nc3nc(CSc4nc5ccccc5[nH]4)cc(=O)[nH]3)nc2c1 | 11.2 µM (active) | – |
| CCC(=O)[C@@]1(C)[C@H](C)C[C@@H]2[C@@H]3CCC4=CC(=O)C=C[C@@]4(C)[C@H]3[C@H](O)C[C@]21C | – | -19.8% [at 25.6 µM] (inactive) |
| CCC(C)NC(=O)C1CCN(C(=O)c2ccccc2)CC1 (stereo not drawn) | inactive | – |
| CC(C)N=c1scc(-c2ccco2)n1/N=C/c1ccc(O)c(O)c1 | 15.8 µM (active) | – |
| O=C(c1cnccn1)N1CCC2(CC1)CN(Cc1cc(C(F)(F)F)cc(C(F)(F)F)c1)C2 | inactive | – |
| CCCC[P+](CCCC)(CCCC)Cc1ccc(NC(=O)[C@@H](Cc2ccc3ccccc3c2)NC(=NC2CCCCC2)NC2CCCCC2)cc1 | 31.6 µM (active) | – |
| COC(=O)N1CCC2(CC1)CN(c1ccccn1)C2 | inactive | – |
| Cc1nc(S(=O)(=O)NC2CCCCC2)c(C#N)c(C)c1Cl | 10 µM (active) | – |
| O=C(NCCc1ccccc1)C(=O)NN=C1CCCC1 | 12.6 µM (active) | – |
| O[C@@](CCN1CCCCC1)(c1ccccc1)[C@@H]1C[C@H]2C=C[C@@H]1C2 | inactive | – |
| Cc1cc2c(nc1C)CCCCN2C[C@H](O)CN1CCCc2nc(-c3ccc(Br)cc3)ccc21 | – | -8.63% [at 11.4 µM] (inactive) |
| O=C1C2ON(c3ccccc3)C(c3ccncc3)C2C(=O)N1c1ccccc1 (stereo not drawn) | inactive | – |
| COc1ccc([N+](=O)[O-])cc1NC1C2CC3CC(C2)CC1C3 (stereo not drawn) | inactive | – |

| Compound | AC50 | activity, negative = inhibition |
| --- | --- | --- |
| Cc1nc2cnc(N(C)C)nc2n(Cc2ccc(F)cc2)c1=O | 2 µM (active) | – |
| COc1ccc(CCN2CC34C=CC(O3)C(C(=O)NCc3ccccc3)C4C2=O)cc1OC (stereo not drawn) | inactive | – |
| Cc1cccc(C(=O)NNC(=O)C(=O)NC(C)(C)C)c1 | inactive | – |
| Cc1cccc(C(=O)N2CCN(c3ccc([N+](=O)[O-])c(NCc4ccco4)c3)CC2)c1 | inactive | – |
| CCCCNC(=O)NS(=O)(=O)c1cnccc1Sc1ccc(Cl)cc1 | inactive | – |
| O=S(=O)(NCc1cc(-c2ccccc2)no1)c1ccc(Cl)cc1 | 7.08 µM (active) | – |
| CC1(C)S[C@@H]2[C@H](NC(=O)C(N)c3ccccc3)C(=O)N2[C@H]1C(=O)O (stereo partly drawn) | – | -0.0503% [at 25.6 µM] (inactive) |
| c1ccc(CNc2ncncc2-c2ccoc2)cc1 | 5.01 µM (active) | – |
| CCCNC(=O)NS(=O)(=O)c1ccc(Cl)cc1 | – | -1.12% [at 25.6 µM] (inactive) |
| O=C1c2cccc3cccc(c23)C(=O)N1CC1CCN(CC(O)COc2ccc3ccccc3c2)CC1 (stereo not drawn) | 0.562 µM (active) | – |
| Cc1cc(C(=O)CSC(=S)SC(C)(C)C)ccc1Cl | 1.58 µM (active) | – |
| O=C(N[C@@H](Cc1ccccc1)C(=O)CCl)OCc1ccccc1 | 3.16 µM (active) | – |
| CCCCNC(=O)C(=O)NC(C)CCc1ccccc1 (stereo not drawn) | 15.8 µM (active) | – |
| O=C(Nc1ccc(F)cc1)c1ccc(-n2ccnc2)nc1 | 0.501 µM (active) | – |
| O=C(O)c1cc2ccccc2c(Cc2cc3ccccc3c(C(=O)O)c2O)c1O (tested in a mixture with another compound) | inactive | – |
| Cc1ccc(NC(=O)CCC(=O)NNC(=O)c2ccco2)cc1C | inactive | – |
| O=C(NCC1COc2ccccc2O1)C1C2C=CC3(CN(Cc4cccs4)C(=O)C13)O2 (stereo not drawn) | inactive | – |
| COC(=O)[C@@H]1CC[C@H](C)[C@@H](c2ccc(C)cc2)N1C(=O)c1ccc(/C=N\O[C@@H](C)CN2CCCCc3nc(C)c(C)cc32)cc1 | – | -5.58% [at 11.4 µM] (inactive) |
| COc1cccc(Nc2ncc3ncc(=O)n(CCC#N)c3n2)c1 | 1 µM (active) | – |
| CO[C@H]1COC(=O)[C@H](C)COC(=O)[C@@H](Cc2ccccc2)NC(=O)C/C=C\[C@H]1C | – | -3.2% [at 11.4 µM] (inactive) |
| O=c1cc(N2CCN(c3cccc(Cl)c3)CC2)[nH]c(=O)n1C1CCCCC1 | inactive | – |
| FC(F)(F)c1cc(CN2CC3(CCNCC3)C2)cc(C(F)(F)F)c1 | inactive | – |
| c1ccc2cc(Sc3ncnc4c3oc3ccccc34)ccc2c1 | 1.58 µM (active) | – |
| CCCCN=c1sc(C(=O)OC)cc(=O)n1CCCC | 0.251 µM (active) | – |
| CCCCCCN1C=CC(=C/C=C(\C#N)C(=O)OCC)C=C1 | inactive | – |

| Compound | AC50 | activity, negative = inhibition |
| --- | --- | --- |
| Cc1ccccc1C(=O)Nc1cccc(NC(=S)NC(=O)c2cccs2)c1 | 3.16 µM (active) | – |
| Cc1cccc(C(=O)NC(=S)N2CCN(C)CC2)c1 | inactive | – |
| C/C(=N\O)c1ccc2[nH]ccc2c1 | 4.47 µM (active) | – |
| CC(C)[C@H](NC(=O)OC(C)(C)C)[C@@H](O)CC(=O)OC(C)(C)C | – | -7.19% [at 11.4 µM] (inactive) |
| CC(C)(C)c1cc2c(O)c(c1)Cc1cc(C(C)(C)C)cc(c1O)Cc1cc(C(C)(C)C)cc(c1O)Cc1cc(C(C)(C)C)cc(c1O)Cc1cc(C(C)(C)C)cc(c1O)Cc1cc(C(C)(C)C)cc(c1O)Cc1cc(C(C)(C)C)cc(c1O)Cc1cc(C(C)(C)C)cc(c1O)C2 | – | -14.2% [at 11.4 µM] (inactive) |
| Cc1ccccc1-c1cc(-c2ccccc2O)on1 | 2.51 µM (active) | – |
| COc1ccc(C(=O)Nc2ccc(OCC(F)(F)C(F)F)c(C(F)(F)F)c2)cc1OC | inactive | – |
| COc1ccc2cc(C)c3nnc(SCC(=O)Nc4nc(-c5ccccc5)cs4)n3c2c1 | inactive | – |
| CCCSC1=C(C#N)C(c2cccnc2)C(C(=O)OCC)=C(c2ccccc2)N1 (stereo not drawn) | inactive | – |
| Cc1noc(C)c1-c1cncnc1N(C)Cc1ccco1 | inactive | – |
| CC(=O)SCC[N+](C)(C)C | inactive | – |
| O=C1C2C3C=CC([C@@H]2C(=O)N1C1CCCCC1)[C@H]1C(=O)N(C2CCCCC2)C(=O)C31 (stereo partly drawn) | inactive | – |
| Cc1cccc(NC(=S)Nc2ccc(Br)cc2)c1 | 3.55 µM (active) | – |
| N[C@@H](C(=O)O)[C@H](CC(=O)O)c1ccc(Cl)cc1 | inactive | – |
| CC[C@H]1CN(C)[C@H]2Cc3c([nH]c4ccccc34)C(=O)C[C@H]1[C@H]2C(=O)OC | – | -10.5% [at 11.4 µM] (inactive) |
| c1c[nH]c(CN2CCN(Cc3ncc[nH]3)CC2)n1 | – | 0.981% [at 11.4 µM] (inactive) |
| O=c1c2ccccc2nc2n1C(CSc1ccc(F)cc1)CN2 (stereo not drawn) | inactive | – |
| Cc1cn(CC[C@H](N)C(=O)O)c(=O)[nH]c1=O | – | -9.38% [at 11.4 µM] (inactive) |
| Cc1cc(C)n(-c2cc(N3CCN(C(=O)c4ccc(C(C)(C)C)cc4)CC3)ccc2[N+](=O)[O-])n1 | inactive | – |
| Cn1c(=O)c2c(ncn2CC(COCc2ccccc2Cl)OCc2ccccc2Cl)n(C)c1=O (stereo not drawn) | inactive | – |
| CN(Cc1ccco1)c1ncncc1-c1ccccc1Cl | 25.1 µM (active) | – |
| CC(C)CC(C(=O)NCC1CCCO1)N(C(=O)Cn1nnc(-c2ccc(F)cc2)n1)c1cccc(C(F)(F)F)c1 (stereo not drawn) | inactive | – |
| CC(=O)Nc1nnc(SCc2ccc(F)cc2)s1 | 10 µM (active) | – |
